Values without a mark were called inactive. Inconclusive results are not listed. Where a call stands in place of a potency, no number is given. The source made the active and inactive calls. Unless noted, calls come from the whole dose curve; as a rule, active = well fitted curve in the direction sought with a large enough effect in the repeat runs; inconclusive = weak or mixed curves; inactive = no such curve, though single readings can be large; an effect the other way counts as inactive or inconclusive. Positions of bridges follow the written chain, without caps; N, C: chain ends. Non-standard residues stand in square brackets, D forms with d. Residues, ends and D or L forms follow the SMILES beside them. hArg = N=C(N)NCCCC[C@H](N)C(=O)O; Mpa = O=C(O)CCS
Tests used:
[1] = qHTS assay to identify small molecule agonists of the TGF-beta/Smad signaling pathway - cell viability counter screen (AID 1346829); note: top concentration of the series differs between compounds; nearly all actives have a fitted effect of over 45% in size
How it was run: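 CellTiter-Glo luminescence readout; SBE-bla HEK 293T cells, overnight plating, compound 5 hr at 37 C/5% CO2, then bla substrate 2 hr RT, then CellTiter-Glo 30 min RT.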

[2] = qHTS assay to identify small molecule agonists of the TGF-beta/Smad signaling pathway (AID 1346859; active = well fitted activation curve with a large enough effect in the signal ratio in the repeat runs, not every such curve was filed as active; the % refers to the signal ratio; note: series mostly up to about 77 µM)
How it was run: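 Fluorescence (ex 405 nm; em 460 and 530 nm) was read 2 h after LiveBLAzer FRET substrate at RT. The preceding compound treatment of overnight-plated SBE-bla HEK293T cells lasted 5 h at 37 C.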

[3] = target: Thyrotropin-releasing hormone receptor (Homo sapiens) (UniProt P34981); assay: qHTS assay to identify small molecule antagonists of the thyrotropin-releasing hormone receptor (TRHR) signaling pathway (AID 1346877; active = well fitted inhibition curve with a large enough effect in the repeat runs, not every such curve was filed as active; note: series mostly up to about 51 µM)
Sequence of Thyrotropin-releasing hormone receptor (Homo sapiens) (P34981 whole entry, looked up): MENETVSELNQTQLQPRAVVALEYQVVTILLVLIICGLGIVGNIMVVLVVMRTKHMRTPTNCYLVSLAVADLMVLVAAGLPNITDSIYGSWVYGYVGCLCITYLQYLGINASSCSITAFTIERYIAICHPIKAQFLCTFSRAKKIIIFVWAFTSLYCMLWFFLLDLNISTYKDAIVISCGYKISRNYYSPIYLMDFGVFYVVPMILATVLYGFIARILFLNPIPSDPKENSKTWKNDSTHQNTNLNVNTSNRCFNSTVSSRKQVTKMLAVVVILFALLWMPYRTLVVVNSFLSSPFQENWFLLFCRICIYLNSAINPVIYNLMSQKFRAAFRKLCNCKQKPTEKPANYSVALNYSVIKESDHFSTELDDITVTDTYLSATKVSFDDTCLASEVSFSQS
How it was run: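 Cells (TRHR-HEK293) are plated and kept 18 h at 37 °C/5% CO2. A calcium-sensitive dye is added for 2 h, compound follows for 5 min at room temperature, and TRH is then given at 1 nM final.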

[4] = target: Thyrotropin-releasing hormone receptor (Homo sapiens) (UniProt P34981); assay: qHTS assay to identify small molecule agonists of the thyrotropin-releasing hormone receptor (TRHR) signaling pathway (AID 1346891; calls by dose curve; note: series mostly up to about 58 µM)
How it was run: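 Agonist-mode intracellular calcium readout: kinetic fluorescence over 3 min at 1 s intervals after compound addition to TRHR-HEK293 cells (18 h seeded, 2 h dye-loaded at 37 C). Fifteen concentrations, triplicates.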

[5] = Human pregnane X receptor (PXR) small molecule agonists, qHTS cell viability counter screen (AID 1346977); note: nearly all actives have a fitted effect of over 50% in size
How it was run: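 Same-well viability read: CellTiter-Fluor added after 23 hr compound exposure, fluorescence measured 1 hr later. Cells were PXR-Luc HepG2 seeded at 2,000/well in 5% charcoal-stripped FBS medium, rested 5 hr before dosing at 37 C.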

[6] = Caspase-3/7 induction in HepG2 cells by small molecules, qHTS assay (AID 1346978); note: nearly all actives have a fitted effect of over 15% in size
How it was run: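 Caspase-3/7 induction was measured by Caspase-Glo 3/7 luminescence (30 min, room temperature) after a 17 hr compound exposure of wild-type HepG2 cells seeded at 2,000 per well and pre-incubated 5 hr.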

[7] = Caspase-3/7 induction in CHO-K1 cells by small molecules, qHTS cell viability counter screen (AID 1346979); note: nearly all actives have a fitted effect of over 35% in size; note: potency is the fitted concentration of half-maximal effect
How it was run: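 Cytotoxicity counter screen: CellTiter-Fluor added to compound-treated wild-type CHO-K1 cells at 16 h (37C, 5% CO2), fluorescence measured 1 h later; same wells as caspase-3/7 measurement.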

[8] = Caspase-3/7 induction in CHO-K1 cells by small molecules, qHTS assay (AID 1346980); note: nearly all actives have a fitted effect of over 15% in size
How it was run: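 Luminescent Caspase-Glo 3/7 read (30min, room temperature) quantified apoptosis induction. Cells were wild-type CHO-K1, treated with compound for 17hr at 37 C and 5% CO2.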

[9] = Caspase-3/7 induction in HepG2 cells by small molecules, qHTS cell viability counter screen (AID 1346981); note: series mostly up to about 92 µM; nearly all actives have a fitted effect of over 30% in size
How it was run: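 Steps: seed 2,000 HepG2 cells per well; incubate 5 hr at 37 C; pin-add compounds in DMSO; incubate 16 hr; add CellTiter-Fluor; after 1 hr at 37 C and 5% CO2, read fluorescence.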

[10] = target: Nuclear receptor subfamily 1 group I member 2 (Homo sapiens) (UniProt O75469); assay: Human pregnane X receptor (PXR) small molecule agonists, qHTS assay (AID 1346982); note: nearly all actives have a fitted effect of over 35% in size
Sequence of Nuclear receptor subfamily 1 group I member 2 (Homo sapiens) (O75469 whole entry, looked up): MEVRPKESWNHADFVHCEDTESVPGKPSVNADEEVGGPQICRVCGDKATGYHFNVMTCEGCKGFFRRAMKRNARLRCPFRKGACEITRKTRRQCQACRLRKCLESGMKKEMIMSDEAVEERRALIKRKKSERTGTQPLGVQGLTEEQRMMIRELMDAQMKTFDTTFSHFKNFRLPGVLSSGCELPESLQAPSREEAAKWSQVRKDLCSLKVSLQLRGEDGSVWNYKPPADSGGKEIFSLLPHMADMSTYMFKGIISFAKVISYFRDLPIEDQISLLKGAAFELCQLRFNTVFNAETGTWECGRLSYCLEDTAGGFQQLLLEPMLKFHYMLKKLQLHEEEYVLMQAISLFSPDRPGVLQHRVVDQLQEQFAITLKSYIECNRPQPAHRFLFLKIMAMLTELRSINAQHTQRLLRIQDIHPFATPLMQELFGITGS
How it was run: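 Agonist mode qHTS: PXR-Luc HepG2 cells plated 5 hr before DMSO-dissolved compounds were pinned in, cultured 24 hr at 37 C, 5% CO2; ONE-Glo luminescence readout.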

[11] = target: Cytochrome P450 2D6 (Homo sapiens) (UniProt P10635); assay: Cytochrome P450 Family 2 Subfamily D Member 6 (CYP2D6) small molecule antagonists: luciferase reporter qHTS assay (AID 1671196); note: series mostly up to about 120 µM; nearly all actives have a fitted effect of over 50% in size
Sequence of Cytochrome P450 2D6 (Homo sapiens) (P10635 whole entry, looked up): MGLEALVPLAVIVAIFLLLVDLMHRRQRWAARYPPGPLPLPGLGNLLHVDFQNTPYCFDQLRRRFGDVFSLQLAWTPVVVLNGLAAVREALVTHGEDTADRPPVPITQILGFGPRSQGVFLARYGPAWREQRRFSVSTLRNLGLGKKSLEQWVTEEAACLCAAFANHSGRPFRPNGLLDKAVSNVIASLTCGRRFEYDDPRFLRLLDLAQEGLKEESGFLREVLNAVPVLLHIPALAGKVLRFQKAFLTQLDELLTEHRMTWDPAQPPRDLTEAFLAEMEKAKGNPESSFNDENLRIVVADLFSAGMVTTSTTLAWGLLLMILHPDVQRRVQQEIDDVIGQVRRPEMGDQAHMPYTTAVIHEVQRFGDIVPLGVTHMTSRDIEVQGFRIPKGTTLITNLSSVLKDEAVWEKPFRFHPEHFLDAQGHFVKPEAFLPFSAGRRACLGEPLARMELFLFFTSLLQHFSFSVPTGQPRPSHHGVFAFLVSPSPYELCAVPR
How it was run: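 P450-Glo format: CYP2D6 converts a proluciferin substrate to luciferin in an NADPH-driven reaction lasting 1 h at room temperature. Light output, proportional to CYP2D6 activity, reflects interference by test chemicals.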

[12] = target: Cytochrome P450 2C19 (Homo sapiens) (UniProt P33261); assay: Cytochrome P450 Family 2 Subfamily C Member 19 (CYP2C19) small molecule antagonists: luciferase reporter qHTS assay (AID 1671197); note: series mostly up to about 120 µM; nearly all actives have a fitted effect of over 65% in size
Sequence of Cytochrome P450 2C19 (Homo sapiens) (P33261 whole entry, looked up): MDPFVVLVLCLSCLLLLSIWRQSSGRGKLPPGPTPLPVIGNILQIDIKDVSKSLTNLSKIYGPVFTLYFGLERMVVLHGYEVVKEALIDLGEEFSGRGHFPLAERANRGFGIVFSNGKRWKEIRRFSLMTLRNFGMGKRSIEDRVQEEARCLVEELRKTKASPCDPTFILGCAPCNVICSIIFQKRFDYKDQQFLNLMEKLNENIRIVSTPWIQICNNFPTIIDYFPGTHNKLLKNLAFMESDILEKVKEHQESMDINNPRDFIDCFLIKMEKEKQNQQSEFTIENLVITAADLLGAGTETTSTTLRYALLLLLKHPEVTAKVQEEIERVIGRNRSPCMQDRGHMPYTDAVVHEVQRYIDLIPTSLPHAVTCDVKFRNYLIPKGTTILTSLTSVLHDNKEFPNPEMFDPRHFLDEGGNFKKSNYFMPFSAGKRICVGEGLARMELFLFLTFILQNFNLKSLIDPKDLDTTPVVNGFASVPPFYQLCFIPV
How it was run: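 Enzyme-substrate mix with proluciferin substrate (P450-Glo CYP2C19 system) preincubated with compounds 10 min at room temperature; NADPH regeneration solution added, 37C for 1 h; detection reagent stops reaction, luminescence read after 20 min. Ketoconazole positive control.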

[13] = target: Cytochrome P450 2C9 (Homo sapiens) (UniProt P11712); assay: Cytochrome P450 Family 2 Subfamily C Member 9 (CYP2C9) small molecule antagonists: luciferase reporter qHTS assay (AID 1671198); note: series mostly up to about 120 µM; nearly all actives have a fitted effect of over 50% in size
Sequence of Cytochrome P450 2C9 (Homo sapiens) (P11712 whole entry, looked up): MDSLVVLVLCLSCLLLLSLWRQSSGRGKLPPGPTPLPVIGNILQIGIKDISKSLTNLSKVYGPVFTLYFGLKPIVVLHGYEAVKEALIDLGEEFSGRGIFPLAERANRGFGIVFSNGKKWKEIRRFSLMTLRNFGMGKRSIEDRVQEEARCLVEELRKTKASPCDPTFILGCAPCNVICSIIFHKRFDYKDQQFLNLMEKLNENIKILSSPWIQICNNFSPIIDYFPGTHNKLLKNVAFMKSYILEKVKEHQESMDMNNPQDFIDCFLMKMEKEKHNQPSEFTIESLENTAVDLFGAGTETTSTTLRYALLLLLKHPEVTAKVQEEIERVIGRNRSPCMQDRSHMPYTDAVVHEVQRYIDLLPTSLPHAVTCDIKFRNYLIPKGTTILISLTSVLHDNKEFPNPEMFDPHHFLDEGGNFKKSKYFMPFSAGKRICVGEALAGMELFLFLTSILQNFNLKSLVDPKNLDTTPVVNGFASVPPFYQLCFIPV
How it was run: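 Enzyme-substrate mix preincubated with compound 10 min at room temperature; reaction started with NADPH regeneration solution, 1 h 37C. Luminescent luciferin product read after 20 min detection reagent.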

[14] = target: Cytochrome P450 1A2 (Homo sapiens) (UniProt P05177); assay: Cytochrome P450 Family 1 Subfamily A Member 2 (CYP1A2) small molecule antagonists: luciferase reporter qHTS assay (AID 1671199); note: nearly all actives have a fitted effect of over 50% in size; note: potency is the fitted concentration of half-maximal effect
Sequence of Cytochrome P450 1A2 (Homo sapiens) (P05177 whole entry, looked up): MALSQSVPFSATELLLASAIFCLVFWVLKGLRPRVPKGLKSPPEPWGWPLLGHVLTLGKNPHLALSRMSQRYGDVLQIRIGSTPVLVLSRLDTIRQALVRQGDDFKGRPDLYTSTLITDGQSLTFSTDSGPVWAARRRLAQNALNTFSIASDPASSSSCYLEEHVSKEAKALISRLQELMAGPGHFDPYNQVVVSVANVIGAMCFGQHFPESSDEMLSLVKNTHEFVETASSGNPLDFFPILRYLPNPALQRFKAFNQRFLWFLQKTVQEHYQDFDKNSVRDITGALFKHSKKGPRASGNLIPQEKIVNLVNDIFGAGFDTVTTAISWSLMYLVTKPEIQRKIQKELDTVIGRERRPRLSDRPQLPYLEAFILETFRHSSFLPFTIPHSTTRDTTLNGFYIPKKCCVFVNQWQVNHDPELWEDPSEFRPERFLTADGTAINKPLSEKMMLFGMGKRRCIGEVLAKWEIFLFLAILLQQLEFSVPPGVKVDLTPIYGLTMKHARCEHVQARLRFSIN
How it was run: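 Inhibition of CYP1A2 conversion of proluciferin to luciferin, detected by luminescence. Reaction run 1 h at room temperature with NADPH regeneration after brief compound preincubation.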

[15] = target: Voltage-gated inwardly rectifying potassium channel KCNH2 (Homo sapiens) (UniProt Q12809); assay: Human Ether-a-go-go-Related Gene (hERG) channel small molecule antagonists: fluorescence cell-based qHTS assay (AID 1671200)
Sequence of Voltage-gated inwardly rectifying potassium channel KCNH2 (Homo sapiens) (Q12809 whole entry, looked up): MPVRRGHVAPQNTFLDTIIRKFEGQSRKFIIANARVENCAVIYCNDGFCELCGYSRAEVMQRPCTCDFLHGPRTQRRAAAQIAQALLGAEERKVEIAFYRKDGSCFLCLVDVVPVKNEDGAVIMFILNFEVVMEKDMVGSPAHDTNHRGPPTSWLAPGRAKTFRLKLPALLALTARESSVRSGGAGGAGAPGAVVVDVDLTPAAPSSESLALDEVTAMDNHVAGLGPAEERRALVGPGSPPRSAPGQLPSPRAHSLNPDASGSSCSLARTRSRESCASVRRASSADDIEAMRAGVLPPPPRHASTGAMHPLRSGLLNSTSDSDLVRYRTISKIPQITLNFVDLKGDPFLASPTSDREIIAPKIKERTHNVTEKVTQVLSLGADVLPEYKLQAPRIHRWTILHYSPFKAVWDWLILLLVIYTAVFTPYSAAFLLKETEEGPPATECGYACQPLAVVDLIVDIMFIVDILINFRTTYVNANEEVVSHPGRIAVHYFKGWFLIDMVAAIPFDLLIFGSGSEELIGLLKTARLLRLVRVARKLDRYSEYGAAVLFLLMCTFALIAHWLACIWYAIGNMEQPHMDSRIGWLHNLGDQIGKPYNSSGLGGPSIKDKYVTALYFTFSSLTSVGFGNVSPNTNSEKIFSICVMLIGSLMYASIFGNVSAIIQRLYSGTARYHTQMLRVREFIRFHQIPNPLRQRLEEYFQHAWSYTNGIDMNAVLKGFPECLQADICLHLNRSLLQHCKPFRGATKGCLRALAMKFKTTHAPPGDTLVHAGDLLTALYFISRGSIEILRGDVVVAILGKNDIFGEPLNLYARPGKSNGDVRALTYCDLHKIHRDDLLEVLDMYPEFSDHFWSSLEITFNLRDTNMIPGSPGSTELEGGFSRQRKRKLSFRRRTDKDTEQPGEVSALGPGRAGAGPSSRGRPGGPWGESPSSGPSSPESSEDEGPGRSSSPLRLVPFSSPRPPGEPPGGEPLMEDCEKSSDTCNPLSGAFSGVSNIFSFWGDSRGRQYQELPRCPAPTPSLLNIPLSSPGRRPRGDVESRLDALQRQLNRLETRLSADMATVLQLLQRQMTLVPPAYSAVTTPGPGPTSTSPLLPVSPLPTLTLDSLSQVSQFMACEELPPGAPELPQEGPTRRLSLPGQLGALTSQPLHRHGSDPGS
How it was run: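 Thallium flux as potassium surrogate: FluxOR II dye loaded 1 h at room temperature into hERG-expressing U2OS cells, then stimulus buffer added after 10 min. Kinetic 480 nm excitation/540 nm emission read, 2 min.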

[16] = target: Cytochrome P450 3A4 (Homo sapiens) (UniProt P08684); assay: Cytochrome P450 Family 3 Subfamily A Member 4 (CYP3A4) small molecule antagonists: luciferase reporter qHTS assay (AID 1671201)
Sequence of Cytochrome P450 3A4 (Homo sapiens) (P08684 whole entry, looked up): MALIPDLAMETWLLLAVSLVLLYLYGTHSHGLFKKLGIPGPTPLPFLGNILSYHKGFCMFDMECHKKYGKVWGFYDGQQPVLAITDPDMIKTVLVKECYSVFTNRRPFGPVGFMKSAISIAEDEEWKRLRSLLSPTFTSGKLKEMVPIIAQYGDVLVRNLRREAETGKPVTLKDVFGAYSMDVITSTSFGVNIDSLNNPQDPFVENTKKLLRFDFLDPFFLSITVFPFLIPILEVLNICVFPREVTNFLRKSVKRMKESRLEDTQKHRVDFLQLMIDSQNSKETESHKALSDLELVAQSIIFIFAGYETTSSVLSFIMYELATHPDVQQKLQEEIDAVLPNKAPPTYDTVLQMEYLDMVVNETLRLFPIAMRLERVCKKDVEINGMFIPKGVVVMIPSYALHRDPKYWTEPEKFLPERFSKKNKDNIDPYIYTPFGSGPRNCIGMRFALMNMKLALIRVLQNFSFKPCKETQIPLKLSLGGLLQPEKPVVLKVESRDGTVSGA
How it was run: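 Recombinant human CYP3A4 converts a proluciferin substrate to luciferin over 1 h at room temperature after NADPH regeneration solution is added (compound preincubated 10 min); detection reagent stops reaction, luminescence read 20 min later as relative units.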

[17] = target: Nuclear receptor subfamily 1 group I member 2 (Rattus norvegicus) (UniProt Q9R1A7); assay: Rat pregnane X receptor (rPXR) activation by small molecules, qHTS assay (AID 1346983); details: rPXR luciferase reporter cells, One-Glo luminescence, 24 h; hits give high values; note: nearly all actives have a fitted effect of over 20% in size
Sequence of Nuclear receptor subfamily 1 group I member 2 (Rattus norvegicus) (Q9R1A7 whole entry, looked up): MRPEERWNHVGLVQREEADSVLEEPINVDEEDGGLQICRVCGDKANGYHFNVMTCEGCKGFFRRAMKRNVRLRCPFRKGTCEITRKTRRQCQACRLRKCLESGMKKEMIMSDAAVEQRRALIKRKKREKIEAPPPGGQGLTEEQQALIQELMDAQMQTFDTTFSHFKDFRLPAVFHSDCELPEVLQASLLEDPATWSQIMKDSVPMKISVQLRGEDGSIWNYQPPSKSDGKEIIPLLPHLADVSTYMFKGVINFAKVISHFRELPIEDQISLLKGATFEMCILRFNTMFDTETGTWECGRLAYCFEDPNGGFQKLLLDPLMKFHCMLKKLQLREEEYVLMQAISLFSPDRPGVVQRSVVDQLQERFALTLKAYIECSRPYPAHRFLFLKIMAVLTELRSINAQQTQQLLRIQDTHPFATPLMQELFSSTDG
How it was run: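 Luminescent readout (One-Glo luciferase, 30 min room temperature) followed 24 hr compound treatment at 37 C of rPXR cells plated 2,000 per well and preincubated 5hr; qHTS format with compounds delivered in DMSO.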

[18] = target: Nuclear receptor subfamily 1 group I member 2 (Homo sapiens) (UniProt O75469); assay: CYP3A4 induction through human pregnane X receptor (PXR) by small molecules, qHTS assay (AID 1346984); note: nearly all actives have a fitted effect of over 40% in size
How it was run: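 Steps: seed DPX-2 cells, 5 hr at 37C; pin-transfer compounds; 24 hr at 37C; add Luciferin-IPA (3uM final), 3 hr at 37C; add One-Glo, 30 min RT; read luminescence.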

[19] = target: Nuclear receptor subfamily 1 group I member 2 (Homo sapiens) (UniProt O75469); assay: Human pregnane X receptor (PXR) activation by small molecules, qHTS assay (AID 1346985); note: nearly all actives have a fitted effect of over 40% in size
How it was run: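 DPX-2 cells (HepG2 co-transfected with a PXR response element and a CYP3A4-promoter luciferase construct) were seeded at 2,000 per well, rested 5 hr at 37C, then exposed to DMSO-dissolved compounds for 24 hr. Activation was read as luciferase luminescence.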

Compound | outcome [1] | outcome [2] | outcome [3] | outcome [4] | outcome [5] | outcome [6] | Potency [7] | outcome [8] | outcome [9] | Potency [10] | Potency [11] | Potency [12] | Potency [13] | Potency [14] | Potency [15] | Potency [16] | max activation [17] [%] | Potency [18] | Potency [19]
CC(=O)OCC(=O)Nc1cc(C#N)cc(NC(=O)COC(C)=O)c1Cl | inactive | inactive | inactive | inactive | inactive | inactive | inactive | inactive | inactive | inactive | inactive | inactive | inactive | inactive | inactive | inactive | – | – | –
NC(=O)[C@@H]1CSSCCC(=O)N[C@@H](CCCCN=C(N)N)C(=O)NCC(=O)N[C@@H](CC(=O)O)C(=O)N[C@@H](Cc2c[nH]c3ccccc23)C(=O)N2CCC[C@H]2C(=O)N1 ([Mpa][hArg]GDWPC-NH2; disulfide 1-7) | inactive | inactive | inactive | inactive | inactive | inactive | 10.6 µM (active) | inactive | inactive | inactive | inactive | inactive | inactive | inactive | inactive | inactive | -0.95 | inactive | inactive
OCC1(CO)COCOC1 | inactive | inactive | inactive | inactive | inactive | inactive | inactive | inactive | inactive | inactive | inactive | inactive | inactive | inactive | inactive | inactive | – | – | –
CC(C)Cn1cnc2c1c(=O)n(C)c(=O)n2C | inactive | inactive | inactive | inactive | inactive | inactive | inactive | inactive | inactive | inactive | inactive | inactive | inactive | 15.5 µM (active) | inactive | inactive | 0.329 | inactive | inactive
CCCCCCCCCCCCCCC(=O)NC(CO)CCCCCCCCCCCCCC (configuration not stated) | inactive | inactive | inactive | inactive | inactive | inactive | inactive | inactive | inactive | inactive | inactive | inactive | inactive | 63.8 µM (active) | inactive | inactive | – | – | –
COc1cc(/C=C/C(N)=O)cc(OC)c1OC | inactive | inactive | inactive | inactive | inactive | inactive | inactive | inactive | inactive | inactive | inactive | inactive | inactive | 21.9 µM (active) | inactive | inactive | – | – | –
C/C=C(\C)C(C)=O | inactive | inactive | inactive | inactive | inactive | inactive | inactive | inactive | inactive | inactive | inactive | inactive | inactive | inactive | inactive | – | – | – | –

Source: PubChem BioAssay (Tox21)
